Data published in PubChem BioAssay AID602143 (Vanderbilt Specialized Chemistry Center, 2011).
Active and inactive are the calls of the source. Rule as the data show it: active = remaining activity below about 50%; inactive = the rest.

Each compound was assayed against Phospholipase D2 (Homo sapiens) (UniProt O14939) (assay: PLD2 inhibitors in cells, cell-based, HEK293, single concentration (AID 602143;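 also: tested at 200 nM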)). Settings: HEK293 cellular PLD2 activity, percent of control; active compounds read low.
Phospholipase D2 (Homo sapiens), sequence (O14939 whole entry, looked up): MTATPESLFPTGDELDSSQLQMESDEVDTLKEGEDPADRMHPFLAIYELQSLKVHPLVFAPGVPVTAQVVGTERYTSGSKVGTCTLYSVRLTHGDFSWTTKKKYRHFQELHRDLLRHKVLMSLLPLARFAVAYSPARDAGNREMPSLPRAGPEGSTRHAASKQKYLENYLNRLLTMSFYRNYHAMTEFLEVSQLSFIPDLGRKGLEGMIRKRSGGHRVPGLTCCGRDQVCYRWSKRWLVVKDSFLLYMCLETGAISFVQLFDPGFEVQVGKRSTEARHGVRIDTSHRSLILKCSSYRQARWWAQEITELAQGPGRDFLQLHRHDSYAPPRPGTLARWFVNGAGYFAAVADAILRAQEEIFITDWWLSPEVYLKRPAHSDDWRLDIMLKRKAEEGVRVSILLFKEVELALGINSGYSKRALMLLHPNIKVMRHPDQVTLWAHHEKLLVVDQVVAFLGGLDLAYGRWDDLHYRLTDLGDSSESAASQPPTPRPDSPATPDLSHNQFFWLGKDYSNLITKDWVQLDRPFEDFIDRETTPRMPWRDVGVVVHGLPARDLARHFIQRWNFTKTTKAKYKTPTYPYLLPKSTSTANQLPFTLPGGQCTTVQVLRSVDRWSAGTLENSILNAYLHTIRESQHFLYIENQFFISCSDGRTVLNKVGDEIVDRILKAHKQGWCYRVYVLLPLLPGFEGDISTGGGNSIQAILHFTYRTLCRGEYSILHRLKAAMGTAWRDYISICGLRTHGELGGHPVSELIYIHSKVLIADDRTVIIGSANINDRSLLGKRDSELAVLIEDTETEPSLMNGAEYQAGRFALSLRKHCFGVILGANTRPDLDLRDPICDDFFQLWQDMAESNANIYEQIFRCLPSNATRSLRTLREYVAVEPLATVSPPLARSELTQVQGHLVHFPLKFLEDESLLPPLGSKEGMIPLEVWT
Phospholipase D2 (Homo sapiens), sequence (O14939 whole entry, looked up): as above

Row | SMILES | remaining activity
1 | Cn1c(=O)n(C2CCN(CCNC(=O)c3ccc(F)cc3)CC2)c2ccccc21 | 69.8% (inactive)
2 | O=C(NCCN1CCC(n2c(=O)[nH]c3ccc(F)cc32)CC1)c1ccc(C(F)(F)F)cc1 | 61.8% (inactive)
3 | O=C(NCCN1CCN(c2ncccn2)CC1)c1ccc(F)cc1 | 92.2% (inactive)
4 | O=c1[nH]c2ccccc2n1C1CCN(CCNS(=O)(=O)c2ccc(Cl)cc2)CC1 | 115% (inactive)
5 | O=C1c2ccccc2C(=O)N1CCCN1CCC(n2c(=O)[nH]c3cc(Cl)ccc32)CC1 | 74.6% (inactive)
6 | C[C@@H](CN1CCC2(C=Cc3ccccc32)CC1)NC(=O)c1ccc2ccccc2c1 | 147% (inactive)
7 | Cn1c(C2CCN(CC3(N)CCCC3)CC2)nc2ccccc21 (tested in a mixture with another compound) | 118% (inactive)
8 | O=c1[nH]c2ccccc2n1C1CCN(CCNS(=O)(=O)c2ccccc2C(F)(F)F)CC1 | 98% (inactive)
9 | C[C@@H](CN1CCC(n2c(=O)[nH]c3ccc(F)cc32)CC1)NC(=O)c1ccc(F)c(F)c1 | 52.6% (inactive)
10 | O=c1[nH]c2ccccc2n1C1CCN(CCNC(=S)Nc2ccccn2)CC1 | 72.7% (inactive)
11 | O=C(NCCN1CCC(n2c(=O)[nH]c3ccccc32)CC1)N1c2ccccc2C=Cc2ccccc21 | 66.5% (inactive)
12 | O=C(NCCN1CCC2(C=Cc3ccccc32)CC1)[C@H]1C[C@@H]1c1ccccc1 | 130% (inactive)
13 | O=C(NCCN1CCC(n2nnc3ccccc32)CC1)c1ccc2ccccc2c1 | 0.808% (active)
